Results: PubChem BioAssay (NCI)
About 79,000 compounds went through this panel and 15% of them were active in at least one assay; those are over-represented in the sample as a whole. Activity calls are given as the source filed them. Rule as the data show it: active = growth inhibition above about 70%; inactive = the rest.

Assays:
[1] = NCI Yeast Anticancer Drug Screen. Data for the rad52 strain (AID 147);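 also: 0% = growth of vehicle-treated control cultures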; conditions: S. cerevisiae rad52 mutant growth inhibition, active compounds read high
In short: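 Here a repair-compromised yeast strain receives each compound; its growth is then quantified and normalised to vehicle-only controls.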

[2] = NCI Yeast Anticancer Drug Screen. Data for the wt1 strain (AID 149);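 also: 0% = growth of vehicle-treated wt1 cultures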; conditions: S. cerevisiae wt1 strain (SPY 50644) growth inhibition, active compounds read high
In short: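 Yeast wt1 strain exposed to compounds; growth inhibition measured relative to vehicle-treated controls.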

[3] = NCI Yeast Anticancer Drug Screen. Data for the rad50EPP+ strain (AID 151);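 also: 0% = growth of vehicle-treated control cultures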; conditions: S. cerevisiae rad50 mutant strain, active compounds read high
In short: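 Read-out is yeast growth inhibition relative to vehicle; cells used were the rad50EPP+ strain.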

[4] = NCI Yeast Anticancer Drug Screen. Data for the mgt1 strain (AID 153); conditions: S. cerevisiae mgt1 mutant growth inhibition, active compounds read high
In short: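 Measured: inhibition of mgt1 yeast growth by compound, normalized to vehicle-treated cultures.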

[5] = NCI Yeast Anticancer Drug Screen. Data for the rad50 strain (AID 155);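 also: 0% = growth of vehicle-only cultures of the same strain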; conditions: S. cerevisiae rad50 strain growth inhibition, active compounds read high
In short: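 Yeast carrying a defined DNA repair defect were exposed to test compounds, and growth was compared with vehicle-treated controls to give percent inhibition.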

[6] = NCI Yeast Anticancer Drug Screen. Data for the mec2-1 strain (AID 157); conditions: S. cerevisiae mec2-1 strain, active compounds read high
In short: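 Using mec2-1 yeast: add compound, measure growth, express inhibition versus vehicle-treated cultures.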

[7] = NCI Yeast Anticancer Drug Screen. Data for the rad14 strain (AID 159);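 also: 0% = growth of vehicle-treated control cultures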; conditions: S. cerevisiae rad14 strain growth inhibition, active compounds read high
In short: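 Yeast cells carrying a defined DNA-repair defect were exposed to compounds, and growth inhibition was calculated relative to vehicle-treated control cultures.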

[8] = NCI Yeast Anticancer Drug Screen. Data for the sgs1 mgt1 strain (AID 161);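 also: 0% = growth of cultures given vehicle only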; conditions: S. cerevisiae sgs1 mgt1 strain, active compounds read high
In short: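 Growth of a repair-deficient yeast mutant was monitored after compound treatment and expressed as inhibition relative to vehicle-treated cultures.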

[9] = NCI Yeast Anticancer Drug Screen. Data for the CLN2oe strain (AID 163);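 also: 0% = growth of vehicle-only control cultures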; conditions: S. cerevisiae CLN2oe strain, active compounds read high
In short: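 Whole-cell yeast growth assay. A strain engineered for altered cell-cycle control received compound, and inhibition relative to vehicle-treated cultures was recorded.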

[10] = NCI Yeast Anticancer Drug Screen. Data for the cln2 rad14 strain (AID 165);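 also: 0% = growth equal to vehicle treated cultures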; conditions: S. cerevisiae cln2 rad14 strain, active compounds read high
In short: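 Yeast strain cln2 rad14, bearing defects in cell cycle control and DNA repair, serves as the test system; values reflect growth inhibition compared with vehicle.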

[11] = NCI Yeast Anticancer Drug Screen. Data for the bub3 strain (AID 167); conditions: S. cerevisiae bub3 mutant strain, active compounds read high
In short: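 Compounds were applied to a genetically altered yeast strain carrying a cell-cycle control defect. Growth inhibition was scored against vehicle-treated controls.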

[12] = NCI Yeast Anticancer Drug Screen. Data for the wt2 strain (AID 169);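 also: 0% = growth of vehicle-treated yeast cultures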; conditions: S. cerevisiae wt2 strain growth inhibition, active compounds read high
In short: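 Treated yeast vs. vehicle-treated yeast: growth inhibition determined.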

[13] = NCI Yeast Anticancer Drug Screen. Data for the mlh1 strain (AID 171);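 also: 0% = growth of vehicle-treated control cultures of the same strain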; conditions: S. cerevisiae mlh1 strain growth inhibition, active compounds read high
In short: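 A yeast strain with a defined genetic lesion serves as the test organism. Cultures receive compound or vehicle, and growth is measured.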

[14] = NCI Yeast Anticancer Drug Screen. Data for the sgs1 strain (AID 173);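 also: 0% = growth of vehicle-only control cultures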; conditions: S. cerevisiae sgs1 mutant, active compounds read high
In short: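 A genetically defined yeast mutant is incubated with the test compound, and its growth is compared to that of the same strain given vehicle.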

[15] = NCI Yeast Anticancer Drug Screen. Data for the mlh1 rad18 strain (AID 175); conditions: S. cerevisiae mlh1 rad18 strain growth inhibition, active compounds read high
In short: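 Steps: expose repair-defective yeast to compound; measure growth; express inhibition against vehicle-treated controls.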

[16] = NCI Yeast Anticancer Drug Screen. Data for the rad18 strain (AID 177); conditions: S. cerevisiae rad18 mutant growth inhibition, active compounds read high
In short: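 Measured value is growth inhibition of a yeast strain bearing a DNA repair alteration, referenced to vehicle-treated cells.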

[17] = at 5.0 µM (retest, dose inferred, filed as 0.5)
[18] = at 50.0 µM (retest, dose inferred, filed as 5.0)

Measured: growth inhibition

CCCS(=O)(=O)Nc1ccc(Nc2c3ccccc3nc3ccccc23)c(OC)c1
active: [1]; at 11.0 µM 82% | [1]; at 33.0 µM 87% | [1]; at 100.0 µM 93% | [4]; at 100.0 µM 73% | [5]; [17] 79% | [5]; at 11.0 µM 84% | [5]; at 33.0 µM 90% | [5]; [18] 98% | [5]; at 100.0 µM 91% | [6]; [18] 99% | [6]; at 100.0 µM 85% | [8]; [18] 99% | [8]; at 50.0 µM 82.8% | [10]; [18] 98% | [11]; [18] 98% | [13]; at 100.0 µM 74% | [14]; at 100.0 µM 77% | [15]; [18] 98% | [16]; at 100.0 µM 75%
inactive: [1]; at 1.2 µM 20% | [1]; at 3.7 µM 64% | [2]; at 1.2 µM -70% | [2]; at 3.7 µM -55% | [2]; at 11.0 µM -64% | [2]; at 33.0 µM -35% | [2]; at 100.0 µM 66% | [3]; at 1.2 µM -32% | [3]; at 3.7 µM -21% | [3]; at 11.0 µM -20% | [3]; at 33.0 µM 16% | [3]; at 100.0 µM 69% | [4]; at 1.2 µM -21% | [4]; at 3.7 µM -64% | [4]; at 11.0 µM -52% | [4]; at 33.0 µM -10% | [5]; at 1.2 µM 14% | [5]; at 3.7 µM 59% | [5]; at 50.0 µM 7.1% | [6]; at 1.2 µM -59% | [6]; at 3.7 µM -88% | [6]; [17] 2% | [6]; at 11.0 µM -60% | [6]; at 33.0 µM 33% | [6]; at 50.0 µM 12.8% | [7]; at 1.2 µM -62% | [7]; at 3.7 µM -61% | [7]; at 11.0 µM -43% | [7]; at 33.0 µM -16% | [7]; at 100.0 µM 66% | [8]; [17] 36% | [9]; at 1.2 µM -9% | [9]; at 3.7 µM -14% | [9]; at 11.0 µM -11% | [9]; at 33.0 µM 21% | [9]; at 100.0 µM 67% | [10]; [17] 34% | [10]; at 50.0 µM 52% | [11]; at 1.2 µM -67% | [11]; at 3.7 µM -49% | [11]; [17] 40% | [11]; at 11.0 µM -45% | [11]; at 33.0 µM -16% | [11]; at 50.0 µM 37.6% | [11]; at 100.0 µM 65% | [12]; at 1.2 µM -37% | [12]; at 3.7 µM -40% | [12]; at 11.0 µM -41% | [12]; at 33.0 µM -10% | [12]; at 100.0 µM 69% | [13]; at 1.2 µM -85% | [13]; at 3.7 µM -74% | [13]; at 11.0 µM -45% | [13]; at 33.0 µM 9% | [14]; at 1.2 µM -45% | [14]; at 3.7 µM -47% | [14]; at 11.0 µM -41% | [14]; at 33.0 µM 7% | [15]; [17] 66% | [15]; at 50.0 µM 29.4% | [16]; at 1.2 µM -58% | [16]; at 3.7 µM -63% | [16]; at 11.0 µM -43% | [16]; at 33.0 µM -10%

CCOC(=O)[C@H]1Nc2ccccc2C2c3ccccc3CC21 (stereo partly specified)
inactive: [1]; at 1.2 µM -39% | [1]; at 3.7 µM -44% | [1]; at 11.0 µM -10% | [1]; at 33.0 µM 55% | [2]; at 1.2 µM -9% | [2]; at 3.7 µM -2% | [2]; at 11.0 µM 0% | [2]; at 33.0 µM 26% | [2]; at 100.0 µM 54% | [3]; at 1.2 µM 6% | [3]; at 3.7 µM 0% | [3]; at 11.0 µM 14% | [3]; at 33.0 µM 31% | [3]; at 100.0 µM 14% | [4]; at 1.2 µM -4% | [4]; at 3.7 µM 10% | [4]; at 11.0 µM 53% | [4]; at 33.0 µM 64% | [4]; at 100.0 µM 65% | [5]; at 1.2 µM -6% | [5]; at 3.7 µM -9% | [5]; [17] 15% | [5]; at 11.0 µM -4% | [5]; at 33.0 µM 27% | [5]; at 100.0 µM 55% | [6]; at 1.2 µM -23% | [6]; at 3.7 µM -12% | [6]; [17] -10% | [6]; at 11.0 µM 21% | [6]; at 33.0 µM 53% | [6]; [18] 20% | [6]; at 100.0 µM 65% | [7]; at 1.2 µM -13% | [7]; at 3.7 µM -16% | [7]; at 11.0 µM 1% | [7]; at 33.0 µM 22% | [7]; at 100.0 µM 50% | [8]; [17] 25% | [9]; at 1.2 µM 5% | [9]; at 3.7 µM -1% | [9]; at 11.0 µM 11% | [9]; at 33.0 µM 30% | [9]; at 100.0 µM 23% | [10]; [17] 13% | [11]; at 1.2 µM -4% | [11]; at 3.7 µM 11% | [11]; [17] -6% | [11]; at 11.0 µM 23% | [12]; at 1.2 µM -31% | [12]; at 3.7 µM -25% | [12]; at 11.0 µM 21% | [12]; at 33.0 µM 44% | [12]; at 100.0 µM 48% | [13]; at 1.2 µM -3% | [13]; at 3.7 µM 28% | [13]; at 11.0 µM 52% | [13]; at 100.0 µM 60% | [14]; at 1.2 µM -6% | [14]; at 3.7 µM 4% | [14]; at 11.0 µM 41% | [14]; at 33.0 µM 64% | [15]; [17] 8% | [16]; at 1.2 µM -31% | [16]; at 3.7 µM -36% | [16]; at 11.0 µM 17% | [16]; at 33.0 µM 64%
active: [1]; at 100.0 µM 76% | [5]; [18] 91% | [5]; at 50.0 µM 84.6% | [6]; at 50.0 µM 91.3% | [8]; [18] 83% | [8]; at 50.0 µM 91.4% | [10]; [18] 73% | [10]; at 50.0 µM 90.9% | [11]; at 33.0 µM 79% | [11]; [18] 75% | [11]; at 50.0 µM 90.5% | [11]; at 100.0 µM 81% | [13]; at 33.0 µM 70% | [14]; at 100.0 µM 72% | [15]; [18] 94% | [15]; at 50.0 µM 87.8% | [16]; at 100.0 µM 74%
